Holding throughout (conditions): mRNA level, 48 h; actives raise or lower the signal
Read-out in test [1]: Cytochrome P450 3A4 (Homo sapiens) (UniProt P08684)
As to the kind of experiment: LTEA_HepaRG_CYP3A4: Life Technologies and Expression Analysis (LTEA) Assay for CYP3A4 using HepaRG (AID 2283487). The essentials:
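In a human hepatic line (HepaRG), duplicate wells were treated 48 h with up to 100 uM chemical in half-log dilutions. Endpoint: CYP3A4 mRNA induction or loss relative to 0.5% DMSO vehicle, by qRT-PCR.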

Read-out in test [2]: DNA damage-inducible transcript 3 (DDIT3), DDIT3 (gene 1649)
Description: LTEA_HepaRG_DDIT3: Life Technologies and Expression Analysis (LTEA) Assay for DNA damage-inducible transcript 3 (DDIT3) using HepaRG (AID 2283488). An outline of the steps: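 Eight-point concentration-response (100 uM highest, half-log dilutions) in HepaRG, 48 h, duplicate wells. Endpoint: qRT-PCR mRNA, normalized (ACTB, GAPDH, POLR2A), bidirectional fitting with DMSO as baseline.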

Read-out in test [3]: Early growth response protein 1 (EGR1) transcription factor, EGR1 (gene 1958)
As to the kind of experiment: LTEA_HepaRG_EGR1: Life Technologies and Expression Analysis (LTEA) Assay for Early growth response protein 1 (EGR1) transcription factor using HepaRG (AID 2283490). The essentials:
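EGR1 transcript levels quantified by qRT-PCR (Fluidigm arrays) against three housekeeping genes after 48 h chemical exposure of HepaRG cells. Eight-point half-log series topping at 100 uM, 0.5% DMSO vehicle, analyzed for gain or loss.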

Read-out in test [4]: Ezrin (EZR), EZR (gene 7430)
Description: LTEA_HepaRG_EZR: Life Technologies and Expression Analysis (LTEA) Assay for Ezrin (EZR) using HepaRG (AID 2283491). The essentials:
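Gain or loss of EZR mRNA is scored relative to 0.5% DMSO in human HepaRG cultures treated 48 h with test chemicals in duplicate, eight half-log concentrations from 100 uM.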

Read-out in test [5]: Cytochrome P450 3A7 (Homo sapiens) (UniProt P24462)
Description: LTEA_HepaRG_CYP3A7: Life Technologies and Expression Analysis (LTEA) Assay for CYP3A7 using HepaRG (AID 2283492). An outline of the steps: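 Cells were thawed, plated, cultured 48 h, then treated for a further 48 h with chemicals (eight-point half-log series from 100 uM, 0.5% DMSO). RNA was isolated and CYP3A7 expression quantified by qRT-PCR normalised to ACTB, GAPDH and POLR2A.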

Read-out in test [6]: CYP3A5 (gene 1577)
As to the kind of experiment: LTEA_HepaRG_CYP3A5: Life Technologies and Expression Analysis (LTEA) Assay for CYP3A5 using HepaRG (AID 2283493). The essentials:
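Readout was CYP3A5 mRNA by qRT-PCR. HepaRG cultures were exposed for 48 h in serum-free induction medium to chemicals at up to 100 uM, and responses were fitted in both directions relative to DMSO vehicle.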

Read-out in test [7]: Fatty Acid-Binding Protein 1 (FABP1), FABP1 (gene 2168)
As to the kind of experiment: LTEA_HepaRG_FABP1: Life Technologies and Expression Analysis (LTEA) Assay for Fatty Acid-Binding Protein 1 (FABP1) using HepaRG (AID 2283494). The essentials: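 FABP1 expression by TaqMan qRT-PCR, normalised to three housekeeping genes, in HepaRG cells after 48 h chemical treatment. Eight-point half-log series topping at 100 uM in 0.5% DMSO, duplicates; gain or loss fitted relative to vehicle.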

Read-out in test [8]: Cytochrome P450 4A22 (Homo sapiens) (UniProt Q5TCH4)
Description: LTEA_HepaRG_CYP4A22: Life Technologies and Expression Analysis (LTEA) Assay for Cytochrome P450 4A22 (CYP4A22) using HepaRG (AID 2283495). The essentials:
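Cryopreserved HepaRG cells, plated and cultured 48 h, then switched to serum-free induction medium and treated 48 h (duplicates, up to 100 uM, half-log steps, 0.5% DMSO). Expression change of CYP4A22 was fitted bidirectionally against vehicle.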

Read-out in test [9]: Cytochrome P450 7A1 (Homo sapiens) (UniProt P22680)
As to the kind of experiment: LTEA_HepaRG_CYP7A1: Life Technologies and Expression Analysis (LTEA) Assay for Cytochrome P450 7A1 (CYP7A1) using HepaRG (AID 2283496). The essentials:
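Using 0.5% DMSO as vehicle and baseline, chemicals were tested in duplicate over an 8-point range from 100 uM on HepaRG cells for 48 h; qRT-PCR signals were normalised to ACTB, GAPDH and POLR2A.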

Read-out in test [10]: Pro-epidermal growth factor (Homo sapiens) (UniProt P01133)
As to the kind of experiment: LTEA_HepaRG_EGF: Life Technologies and Expression Analysis (LTEA) Assay for Epidermal growth factor (EGF) using HepaRG (AID 2283489). An outline of the steps: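 EGF expression changes in human HepaRG cells are scored by bidirectional fitting relative to 0.5% DMSO controls. Chemicals are tested at eight half-log concentrations up to 100 uM for 48 h in serum-free induction medium.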

Calls of active or inactive are those of the source. The calls were made as follows: active = hit-call score of the fitted dose curve at least 0.9, where 1 is the maximum; inactive = score below 0.9.

A word on the AC50: it is the concentration giving half of the maximal activity seen.

Cytochrome P450 3A7 (Homo sapiens), sequence (P24462 whole entry, looked up): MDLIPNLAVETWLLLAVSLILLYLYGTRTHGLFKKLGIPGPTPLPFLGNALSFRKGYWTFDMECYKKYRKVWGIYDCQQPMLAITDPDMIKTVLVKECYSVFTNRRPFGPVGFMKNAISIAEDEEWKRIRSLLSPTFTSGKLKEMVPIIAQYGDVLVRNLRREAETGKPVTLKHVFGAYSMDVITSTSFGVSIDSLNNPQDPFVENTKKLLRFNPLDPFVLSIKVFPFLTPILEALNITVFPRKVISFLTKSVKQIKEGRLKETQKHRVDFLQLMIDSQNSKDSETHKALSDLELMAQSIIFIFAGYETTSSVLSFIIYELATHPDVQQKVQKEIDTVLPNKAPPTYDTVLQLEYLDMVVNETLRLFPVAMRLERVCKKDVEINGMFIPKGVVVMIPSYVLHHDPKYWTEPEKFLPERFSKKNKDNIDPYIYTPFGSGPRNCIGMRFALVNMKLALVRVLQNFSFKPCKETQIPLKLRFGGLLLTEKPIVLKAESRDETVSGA
Cytochrome P450 3A4 (Homo sapiens), sequence (P08684 whole entry, looked up): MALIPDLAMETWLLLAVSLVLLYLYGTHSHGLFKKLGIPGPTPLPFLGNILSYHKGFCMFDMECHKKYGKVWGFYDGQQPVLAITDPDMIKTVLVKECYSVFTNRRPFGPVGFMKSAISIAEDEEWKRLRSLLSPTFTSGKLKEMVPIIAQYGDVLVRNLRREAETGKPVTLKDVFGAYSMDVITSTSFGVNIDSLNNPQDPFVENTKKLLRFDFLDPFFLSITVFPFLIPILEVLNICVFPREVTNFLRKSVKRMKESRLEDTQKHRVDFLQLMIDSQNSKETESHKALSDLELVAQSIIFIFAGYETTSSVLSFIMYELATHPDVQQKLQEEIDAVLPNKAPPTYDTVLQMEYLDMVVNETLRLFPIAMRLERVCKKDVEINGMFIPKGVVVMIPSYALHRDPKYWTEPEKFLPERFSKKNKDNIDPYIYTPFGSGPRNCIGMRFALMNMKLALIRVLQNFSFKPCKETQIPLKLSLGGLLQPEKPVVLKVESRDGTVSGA

In the case of `CCCCCCC(C=O)=Cc1ccccc1`, the outcome in test [1], in test [2], in [3], in test [4], in test [5] and in test [6] was inactive. Besides, the compound was classed as inactive in test [7], in test [8] and in test [9].

Consider `CC1=C(C)S(=O)(=O)CCS1(=O)=O`, for which the AC50 in test [1] was 50 µM (active); in [10], 12 µM (active); in test [3], 80.6 µM (active); in [5] it was 72 µM (active); in test [7], 88.1 µM (active); in test [8], 50 µM (active). The AC50 in [9] is 92.6 µM (active). Besides, the call in [4] and in test [6] was inactive.

Consider `CCCCC(CC)COC(=O)CCCCCCCC(=O)OCC(CC)CCCC` (configuration not stated), for which the outcome in [1], in test [2], in test [3], in test [4], in test [5] and in test [6] was inactive. Also, the outcome in [7], in test [8] and in [9] was inactive.

For the compound `CCOCCOCCO`, the outcome in [1], in test [2], in test [3], in test [4], in [5] and in [6] was inactive. Moreover, the result in [7], in test [8] and in test [9] was inactive.

Consider `CN(C)CCCN(C)CCCN(C)C`, for which the compound was called inactive in test [1], in test [10], in [3], in test [4], in test [5] and in test [6]. Moreover, the compound was called inactive in test [7], in [8] and in test [9].

With `CC(=O)OCC(COC(C)=O)OC(C)=O`, the compound was classed as inactive in [1], in [10], in test [3], in test [4], in test [5] and in test [6]. Besides, the compound was classed as inactive in [7], in test [8] and in [9].

As to `CCCCC(CC)COP(=O)(OCC(CC)CCCC)OCC(CC)CCCC` (configuration not stated), the AC50 in test [1] was 5.79 µM (active); in test [5] it was 5.61 µM (active). Also, the compound was called inactive in [10], in test [3], in test [4], in test [6], in test [7] and in test [8]. Besides, the outcome in [9] was inactive.

For the compound `CCCCCCC(CCCCCCCCCCC(=O)OCC(COC(C)=O)OC(C)=O)OC(C)=O` (configuration not stated), the result in test [1], in test [10], in test [3], in test [4], in [5] and in [6] was inactive. Further, the call in test [7], in [8] and in [9] was inactive.

On to `COC(=O)CCC(=O)OC`, for which the result in test [1], in test [10], in test [3], in [4], in test [5] and in test [6] was inactive. Also, the result in test [7], in test [8] and in [9] was inactive.

On to `Cc1ccc(C(C)(C)C)c(O)c1`, for which the compound was classed as inactive in [1], in test [10], in test [3], in test [4], in test [5] and in test [6]. Moreover, the outcome in [7], in test [8] and in [9] was inactive.

As for `O=C(Oc1ccccc1)c1cccc(C(=O)Oc2ccccc2)c1`, the compound was classed as inactive in test [1], in test [10], in test [3], in [4], in test [5] and in [6]. The compound was classed as inactive in [7], in test [8] and in test [9].

For `CC(=O)O[C@]1(C(C)=O)CC[C@H]2[C@@H]3C=C(Cl)C4=CC(=O)[C@@H]5C[C@@H]5[C@]4(C)[C@H]3CC[C@@]21C`, the concentration at half-maximal activity (AC50) in test [1] was 36.5 µM (active); in [2], 18.5 µM (active); in [6], 50 µM (active); in test [7], 21.7 µM (active); in test [9], 59 µM (active). The compound was called inactive in [3], in [4], in test [5] and in [8].

Take `NC(=Nc1ccccc1)Nc1ccccc1`: the result in test [1], in [3], in test [4], in [5], in test [6] and in test [7] was inactive. Moreover, the outcome in [8] and in test [9] was inactive. The AC50 in [2] is 27.6 µM (active).

Turning to `CN(C)C(=O)NC1(c2ccccc2)CCN(CC[C@@]2(c3ccc(F)c(F)c3)CN(C(=O)c3ccccc3)CCO2)CC1`, the AC50 in [1] was 2.69 µM (active); in test [5], 2.8 µM (active); in test [8], 47.3 µM (active). The compound was classed as inactive in test [10], in test [3], in [4], in [6], in test [7] and in test [9].

For the compound `CCCCCCCCCC[N+](C)(C)[O-]`, the compound was called inactive in test [1], in test [2], in test [3], in [4], in test [5] and in [6]. The compound was called inactive in test [7], in [8] and in test [9].

As to `O=C(O)CC(O)(CC(=O)O)C(=O)O`, the compound was classed as inactive in test [1], in [2], in [3], in [4], in test [5] and in test [6]. The outcome in [7], in test [8] and in test [9] was inactive.

Consider `CCCCCCCCCCCCCCOS(=O)(=O)O`, for which the compound was classed as inactive in [1], in test [10], in [3], in [4], in [5] and in test [6]. The compound was classed as inactive in test [7] and in test [8]. In test [9], the AC50 is 23.7 µM (active).

As to `CC(=O)S[C@H](C(=O)N[C@H]1Cc2ccccc2[C@H]2CCC[C@@H](C(=O)O)N2C1=O)C(C)C`, the compound was classed as inactive in test [1], in test [10], in [3], in test [4], in test [5] and in [6]. Moreover, the compound was classed as inactive in test [7], in test [8] and in [9].

With `CCN(CC)CCOc1ccc(C(=C(Cl)c2ccccc2)c2ccccc2)cc1`, the result in test [1], in test [5], in test [6] and in test [7] was inactive. For the same compound, the half-maximal activity concentration (AC50) in [2] was 42 µM (active); in test [3], 81.3 µM (active); in test [4], 67.8 µM (active); in [8] it was 13.3 µM (active); in [9] it was 13.3 µM (active).

Regarding `Nc1nc(Cl)nc2c1ncn2[C@H]1C[C@H](O)[C@@H](CO)O1`, the AC50 in test [3] was 0.272 µM (active); in test [6] it was 0.481 µM (active); in [7], 1.33 µM (active); in test [8], 5.92 µM (active); in test [9] it was 1.2 µM (active). Also, the outcome in test [4] was inactive.

With `CC(=O)CC(c1ccccc1)c1c(O)c2ccccc2oc1=O` (configuration not stated), the result in [2], in test [3], in test [4], in test [6], in [7] and in test [8] was inactive. The result in [9] was inactive. For the same compound, the concentration at half-maximal activity (AC50) in test [5] was 34.7 µM (active).

Turning to `Nc1nc(=S)c2[nH]cnc2[nH]1`, the AC50 in test [1] is 27.6 µM (active); in [3], 7.2 µM (active); in [4], 0.586 µM (active); in test [7] it was 9.73 µM (active); in test [8], 7.06 µM (active); in test [9], 10.2 µM (active). Further, the result in test [6] was inactive.
